This is an account of results in publication PMC4336329 (PLoS ONE, 2015).

Among all 310,000 compounds or so, about 14,000 (4.5%) showed an effect of 50% or more. Effects have a minus sign here. The entries come from a sample that favours strong results as a whole.
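Note: peak tail current of the secondary pulse compared with the same well before compound.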

The target in the experiment is human ether-à-go-go-related gene (hERG) potassium channel (human, UniProt Q12809). The experiment is described as follows: primary screen, population patch clamp on CHO cells stably expressing hERG; higher = less effect of the substance.
Chain of human ether-à-go-go-related gene (hERG) potassium channel (Q12809 whole entry, looked up): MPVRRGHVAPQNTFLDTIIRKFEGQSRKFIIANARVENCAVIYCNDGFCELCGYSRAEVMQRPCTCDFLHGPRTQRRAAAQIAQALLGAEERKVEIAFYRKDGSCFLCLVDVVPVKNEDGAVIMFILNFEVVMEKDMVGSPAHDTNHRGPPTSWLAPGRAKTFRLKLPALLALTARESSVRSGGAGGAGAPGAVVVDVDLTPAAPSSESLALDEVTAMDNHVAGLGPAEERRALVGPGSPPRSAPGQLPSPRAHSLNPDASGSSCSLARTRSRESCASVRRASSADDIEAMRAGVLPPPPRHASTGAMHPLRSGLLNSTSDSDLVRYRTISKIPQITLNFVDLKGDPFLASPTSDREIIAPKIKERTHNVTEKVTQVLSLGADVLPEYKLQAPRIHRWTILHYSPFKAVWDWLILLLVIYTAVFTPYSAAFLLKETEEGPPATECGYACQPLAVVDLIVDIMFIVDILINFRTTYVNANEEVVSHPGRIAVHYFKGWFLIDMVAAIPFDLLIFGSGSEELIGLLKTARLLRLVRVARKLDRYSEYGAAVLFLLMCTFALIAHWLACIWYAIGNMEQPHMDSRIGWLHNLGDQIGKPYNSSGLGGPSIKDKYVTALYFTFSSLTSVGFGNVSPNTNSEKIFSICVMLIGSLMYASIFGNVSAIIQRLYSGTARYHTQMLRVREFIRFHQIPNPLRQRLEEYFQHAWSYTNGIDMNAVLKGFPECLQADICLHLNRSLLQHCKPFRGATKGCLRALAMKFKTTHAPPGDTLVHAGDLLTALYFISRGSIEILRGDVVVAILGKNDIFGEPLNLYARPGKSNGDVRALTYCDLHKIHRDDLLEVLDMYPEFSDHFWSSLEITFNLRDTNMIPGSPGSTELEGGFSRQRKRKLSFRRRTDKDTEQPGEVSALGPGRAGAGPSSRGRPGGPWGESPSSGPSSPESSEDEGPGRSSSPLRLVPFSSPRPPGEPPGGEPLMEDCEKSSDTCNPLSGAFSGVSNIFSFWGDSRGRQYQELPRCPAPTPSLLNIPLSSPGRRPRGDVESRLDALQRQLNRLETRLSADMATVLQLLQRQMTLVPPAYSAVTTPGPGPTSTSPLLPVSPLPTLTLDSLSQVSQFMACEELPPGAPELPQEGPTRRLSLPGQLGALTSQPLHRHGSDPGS
On to `O=C(CCSc1nc(-c2ccco2)cc(C(F)(F)F)n1)NCC1CCCO1` (stereo not shown), for which the “hERG current change (%, negative = inhibition) at 10uM” value was -8.69%. As for `N#Cc1ccc(Oc2ccc(S(=O)(=O)N3CCCC3)cn2)cc1`, the “hERG current change (%, negative = inhibition) at 10uM” value stood at -35.8%.

As for `Cc1ccc(F)cc1CNC(=O)C1CCC(=O)N(CCCN2CCCC2=O)C1` (stereo not shown), the “hERG current change (%, negative = inhibition) at 10uM” value is reported as 14.6%. In the case of `CC1(C)CC(=O)C=C(Nc2cc(-c3ccccc3)[nH]n2)C1` it was -11.2%. Consider `O=C(OCC(=O)N1CCCC1=O)C1CCN(S(=O)(=O)c2ccc(Cl)c(C(F)(F)F)c2)CC1`, for which the “hERG current change (%, negative = inhibition) at 10uM” value is given as 5.31%. Consider `CC(C)CN(C(=O)CSc1nnnn1C)C1CCS(=O)(=O)C1` (stereo not shown), for which the “hERG current change (%, negative = inhibition) at 10uM” value is given as 26%. With `O=[N+]([O-])c1cc(C(F)(F)F)cc([N+](=O)[O-])c1NCCCNc1ccc([N+](=O)[O-])c2cccnc12`, the “hERG current change (%, negative = inhibition) at 10uM” value is on record as 14.4%.

Consider `N#Cc1ccsc1NC(=O)COC(=O)c1cc(Br)ccc1O`, for which the “hERG current change (%, negative = inhibition) at 10uM” value was found to be -22.2%. To `COc1ccccc1CCNS(=O)(=O)c1cn(C)nc1C` belongs 1.14%; to `CCOc1ccc(C(O)(c2ccccc2)C(CN2CCCC2)c2ccccc2)cc1.Cl` (stereo not shown), -34%; to `COc1ccc(C(=S)N2CCOCC2)cc1OS(=O)(=O)c1ccc(Br)cc1`, -70%. As to `CC(C)Oc1cccc(C(=O)C2CCCN(Cc3ccon3)C2)c1` (stereo not shown), the “hERG current change (%, negative = inhibition) at 10uM” value was -3.37%. In the case of `CCOC(=O)Cc1nnc(NC(=O)c2ncn[nH]2)s1`, the “hERG current change (%, negative = inhibition) at 10uM” value is given as -9.4%. In the case of `COc1cccc2sc(N(CCCN(C)C)C(=O)COc3ccc(Cl)cc3)nc12.Cl` it was -80.2%. To `COC(=O)Cc1ccc(NC(=S)N2CCCC(CO)C2)cc1` (stereo not shown) belongs -63.2%; to `COCCNC(=O)/C(C#N)=C/c1c(N2CC(C)OC(C)C2)nc2ccccn2c1=O` (stereo not shown), -0.67%; to `O=C(CN1CCCCCC1)Nc1ccccc1Cl`, 6.75%. As to `N#Cc1cccc(C(=O)N(CCc2ccccc2)Cc2cccs2)c1`, the “hERG current change (%, negative = inhibition) at 10uM” value is recorded as -53.3%. In the case of `CCCN(C(=O)C(C)Oc1cccc(Cl)c1)c1c(N)n(Cc2ccccc2)c(=O)[nH]c1=O` (stereo not shown) it was 1.41%; in that of `COc1ccc2occ(C(=O)c3coc4ccc(O)c(CN(C)C)c34)c2c1.Cl`, -72.1%. For `O=C(Nc1cc([N+](=O)[O-])ccc1N1CCCC1)c1ccccc1`, the “hERG current change (%, negative = inhibition) at 10uM” value is on record as -33.3%. In the case of `Cc1cc(SCC(=O)OCC(=O)N(C)c2ccccc2)nc2ccccc12` it was -22.8%; in that of `COc1ccc(-c2ncc(CN3CCC(CO)(Cc4cccc(OC)c4)CC3)cn2)cc1`, -4.79%; in that of `Cc1cc2nc3c(nc2cc1C)CCCC3`, 15.9%. In the case of `OC1(Cc2cc(-c3ccccc3)no2)CCN(CCCc2ccccc2)CC1` it was -77%; in that of `Cc1cc(S(=O)(=O)Nc2ccc(C(=O)NCC3(N4CCCCC4)CCCCC3)cc2)ccc1F`, -66.4%.

Regarding `CCOc1ccc(S(=O)(=O)N2CCCCC2)cc1NS(=O)(=O)c1cccs1`, the “hERG current change (%, negative = inhibition) at 10uM” value was found to be 4.67%. On to `CC1CCC(NC(=O)CSc2nnnn2C)CC1` (stereo not shown), for which the “hERG current change (%, negative = inhibition) at 10uM” value is listed as 6.96%. As for `Cc1ccc(NC(=O)/C(=C/c2ccc([N+](=O)[O-])cc2)NC(=O)c2ccccc2)cc1`, the “hERG current change (%, negative = inhibition) at 10uM” value stood at -12%. In the case of `CCN(Cc1ccc(NC(C)=O)cc1)CC1CCCN(CCc2cccc(OC)c2)C1` (stereo not shown), the “hERG current change (%, negative = inhibition) at 10uM” value was -30.3%. Turning to `Cc1ccc2c(c1)nnn2C1CCN(CC(=O)NCc2ccccc2F)CC1`, the “hERG current change (%, negative = inhibition) at 10uM” value is reported as -59.9%. In the case of `Cl.c1ccc2c3c([nH]c2c1)C1(CCCCC1)NCC3` it was 2.11%; in that of `Cc1cccc(-n2cc(CNCCc3nc(C)cc(C)n3)c(-c3cccc(F)c3)n2)c1`, -67.9%.

On to `O=C(CSc1nnc(CN2CCCCC2)n1-c1ccccc1)c1ccc2c(c1)OCO2`, for which the “hERG current change (%, negative = inhibition) at 10uM” value is -25.4%.

`COc1cc(OC)cc(C(=O)NCCCNC(=O)c2cccnc2)c1`: the “hERG current change (%, negative = inhibition) at 10uM” value came out at 7.43%. To `Cc1c(CCOC(=O)C2C3CC4CC(C3)CC2C4)sc[n+]1CC(=O)c1ccc(Br)cc1.[Br-]` (stereo not shown) belongs -31.4%. For `Fc1cccc(-c2oncc2-c2nnnn2-c2ccc(Cl)cc2)c1`, the “hERG current change (%, negative = inhibition) at 10uM” value was -13.9%. On to `Cc1ccc(C(=O)N2CCN=C2SCc2ccc([N+](=O)[O-])cc2)cc1C`, for which the “hERG current change (%, negative = inhibition) at 10uM” value came out at 2.84%. In the case of `N#Cc1cnn2c(-c3cccc(C(F)(F)F)c3)ccnc12` it was -52.8%.

In the case of `Cc1occc1-c1nnc(SCC(=O)N2CCN(c3ccc(F)cc3)CC2)n1C`, the “hERG current change (%, negative = inhibition) at 10uM” value is on record as -58.5%. To `Cc1c(NC(=O)C(C)OC(=O)c2ccc(Cl)nc2)c(=O)n(-c2ccccc2)n1C` (stereo not shown) belongs -2.18%; to `O=C(CCl)NCCN1C(=O)S/C(=C\c2cccnc2)C1=O`, 26.1%.

Consider `CSc1nsc(SC)c1NC(=O)N1CCCCC1`, for which the “hERG current change (%, negative = inhibition) at 10uM” value was 2.74%. Regarding `CCOC(=O)c1c(-c2ccccc2)csc1NC(=O)CSc1ccccc1`, the “hERG current change (%, negative = inhibition) at 10uM” value is reported as -4.13%. To `COc1ccc(CCNC(=O)c2cc(-c3ccncc3)nc3c(Cl)cccc23)cc1OC` belongs -66.9%; to `O=C1NC(=O)/C(=C\c2ccccc2OCc2cccc([N+](=O)[O-])c2)N1`, -5.66%; to `O=C(Nc1ccc(Cl)cc1C(=O)NCC1CCCO1)c1ccc(Cl)cc1Cl` (stereo not shown), -10.2%. In the case of `CCOc1ccccc1C(=O)NCC(=O)NC(C)c1ccc(-n2ccnc2)cc1` (stereo not shown) it was -70.9%; in that of `COc1ccc2cc3cc(C(=O)NCc4ccco4)oc3nc2c1`, -9.75%. Turning to `COc1ccc(C(=O)NC(=S)Nc2ccc3[nH]c(=O)[nH]c3c2)c(OC)c1`, the “hERG current change (%, negative = inhibition) at 10uM” value came out at 5.35%.

On to `CCOc1ccc(CCNc2ccc3nnc(-c4ccccc4)n3n2)cc1OCC`, for which the “hERG current change (%, negative = inhibition) at 10uM” value was 1.95%. To `O=C(c1ccco1)N1CCN(C(=S)Nc2ccc(F)c(Cl)c2)CC1` belongs -71.9%; to `COc1cc(/C=C2/C(=O)N(c3ccc([N+](=O)[O-])cc3)N=C2N2CCOCC2)ccc1O`, -42.2%. In the case of `NC(=O)CC(NC(=O)Cc1ccc(Cl)cc1)c1ccc(NC2CC3CCC2C3)c([N+](=O)[O-])c1` (stereo not shown) it was -3.01%; in that of `CCOC(=O)N(Cc1ccccc1)Cc1ccc(C(=O)N[C@@H](Cc2ccccc2)C(=O)O)cc1`, 13.8%. In the case of `COc1ccc(CCn2nnnc2C(c2ccc(Cl)cc2)N2CCN(C)CC2)cc1OC.Cl` (stereo not shown) it was -11.6%; in that of `COc1cccc2c(N/N=C/c3ccco3)cc(C)nc12`, -5.81%. `C=CCn1c(SCC(=O)NCc2ccco2)nc2ccccc2c1=O`: the “hERG current change (%, negative = inhibition) at 10uM” value is recorded as -50.3%. In the case of `Cl.OC(COCc1ccc2c(c1)OCO2)CN1CCCCC1` (stereo not shown) it was -2.96%; in that of `CCC(C)(C)n1nnnc1C(c1ccc(OC)c(OC)c1)N1CCN(c2ccc(OC)cc2)CC1.Cl` (stereo not shown), -15.9%.

For `CCc1onc(C)c1C(=O)Nc1ccc(N2CCOCC2)cc1`, the “hERG current change (%, negative = inhibition) at 10uM” value is given as 15%.

For `CC(C)CC(=O)Nc1ccccc1Oc1ccccc1`, the “hERG current change (%, negative = inhibition) at 10uM” value is -2.96%. In the case of `CN1C2CCC1CC(OC(=O)c1ccc(Cl)cc1)(C(=O)O)C2.Cl` (stereo not shown) it was 1.82%; in that of `CCCCNC(=O)c1cc2c(=O)n3cccc(C)c3nc2n(Cc2ccccc2)c1=N`, -77.6%; in that of `O=C(C1CCCN(S(=O)(=O)c2cccc3nsnc23)C1)N1CCN(c2ccccn2)CC1` (stereo not shown), -50.2%.

`O=C(Nc1ccc(Br)c(C(F)(F)F)c1)c1ccccc1`: the “hERG current change (%, negative = inhibition) at 10uM” value is reported as 27.3%.

Take `CNCC[C@H](Oc1cccc2ccccc12)c1cccs1`: the “hERG current change (%, negative = inhibition) at 10uM” value is -37.8%.

Regarding `Cc1ccccc1OCC(O)CN1CCCCC1.Cl` (stereo not shown), the “hERG current change (%, negative = inhibition) at 10uM” value was 9.68%.

Take `COC(=O)C1=C(c2c(C)noc2C)C[C@@H]2CC[C@H]1N2C(=O)NCCNC(C)=O`: the “hERG current change (%, negative = inhibition) at 10uM” value is recorded as 22.2%. As for `Cc1ccc(Cn2c(SCc3cccnc3)nc3c2c(=O)n(C)c(=O)n3C)cc1`, the “hERG current change (%, negative = inhibition) at 10uM” value is listed as -0.713%.

As to `Cc1cc(C)nc(NC(=O)CSc2ccccn2)n1`, the “hERG current change (%, negative = inhibition) at 10uM” value worked out at 1.08%.

Turning to `CCOc1ccc(-c2nc(C#N)c(N3CCN(C)CC3)o2)cc1`, the “hERG current change (%, negative = inhibition) at 10uM” value is recorded as -32.5%. To `O=C(CSc1nncn1-c1ccccc1)Nc1ccccc1` belongs -0.536%; to `COc1ccc(NC(=O)CN(C)C(=O)CCC2CCCC2)cc1`, 5.49%; to `CCc1c(O)nc(SCC(N)=O)n(-c2ccccc2F)c1=O`, 7.56%. In the case of `O=C(CNC(=O)c1ccccc1Cl)NC1CCN(Cc2ccccc2)CC1` it was 13.1%; in that of `O=C(COC(=O)/C=C/c1ccccc1Cl)NC1CCCC1`, 14.6%. For `CCOc1ccccc1C(=O)Nc1cc(C(=O)NCC(C)C)ccc1Cl`, the “hERG current change (%, negative = inhibition) at 10uM” value is 12%. To `O=C(COC(=O)/C=C/c1ccc(F)cc1)NCc1cccs1` belongs 8.26%; to `CCN(CC)CCSc1nnc2c3ccccc3n(Cc3ccccc3)c2n1`, -75.4%; to `CCOc1ccc(C(=O)OCC(=O)NC(C)C)cc1`, 22.3%. `Cc1cccc(NS(=O)(=O)c2ccc3nc(-c4ccccc4)[nH]c3c2)c1C`: the “hERG current change (%, negative = inhibition) at 10uM” value is recorded as 11.8%. To `O=C(CN1CCN(S(=O)(=O)c2ccc(Br)cc2)CC1)N/N=C/c1ccco1` belongs -56.9%; to `CN(Cc1ccccc1)C(=O)CN1C(=O)NC(C)(c2ccc(C(C)(C)C)cc2)C1=O` (stereo not shown), -16.8%. For the compound `Cc1oc(-c2cccc(Cl)c2)nc1CN1CCC(C(=O)NCCCN2CC(C)CC(C)C2)CC1` (stereo not shown), the “hERG current change (%, negative = inhibition) at 10uM” value was -21.4%. As to `COC(=O)c1[nH]c2c(c1C)C(=O)CC(c1ccc(OC)c(OC)c1)C2` (stereo not shown), the “hERG current change (%, negative = inhibition) at 10uM” value turned out to be -0.262%. Turning to `O=C(CSc1ncnc2scc(-c3ccccc3)c12)N1CCN(Cc2ccc3c(c2)OCO3)CC1`, the “hERG current change (%, negative = inhibition) at 10uM” value is on record as -35.7%. In the case of `O=C(NCCCN1CCCC1=O)c1ccccc1NS(=O)(=O)c1ccc(Br)cc1` it was 1.59%; in that of `Cc1ccc(CNC(=O)CSc2nc3ccsc3c(=O)n2NC(=O)c2ccccc2)cc1`, -9.41%; in that of `Cc1cccn2c(=O)c(/C=C(\C#N)C(=O)NCc3ccco3)c(N3CCOCC3)nc12`, -50.9%. In the case of `CC(=O)c1cccc(NC(=O)C2CCN(C(=O)c3ccc([N+](=O)[O-])cc3)CC2)c1` it was -69.6%. On to `O=C(c1ccc2c(c1)OCO2)C1CCCN(C(=O)Nc2ccc(F)cc2F)C1` (stereo not shown), for which the “hERG current change (%, negative = inhibition) at 10uM” value was -30%. On to `CCN(C(=O)CSc1ccc2c(c1)OCCO2)C1CCS(=O)(=O)C1` (stereo not shown), for which the “hERG current change (%, negative = inhibition) at 10uM” value was 9.65%. To `COc1cc2cc(CN(CCN3CCOCC3)C(=O)Nc3ccc(F)cc3)c(=O)[nH]c2cc1OC` belongs -28.6%.
